Active and inactive are the calls of the source.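 How the source made its calls, unless noted: active means inhibition above 20% together with a positive visual image hit; inconclusive means visual image hit but inhibition not above 20%; inactive means no visual image hit.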
What was measured:
[1] = inhibitors of TNFa-induced NFkB p65 translocation, primary screen, imaging, HUVEC, MLSMR starter and 10KST1 sets (AID 438); conditions: HUVEC TNFa-induced p65 nuclear translocation; cell count: measured here: nuclei count (cytotoxicity indicator), at 2.08 µM; inhibition: at 2 µM, stronger effect = higher value, 0% TNFa-plus-vehicle, 100% no-TNFa wells;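 further: compound added about 3h40 before a 20 min TNFalpha stimulation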;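 on inhibition: signal is the nuclear over cytoplasmic p65 intensity ratio per well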
[2] = reduction of polyQ htt aggregates in cells – imaging, exon1htt(103Q)mCFP cells, high-content imaging, primary screen (AID 483;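 active means visual image review flags a hit and inhibition of aggregation exceeds 20%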;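 further: compound exposure lasted 3 days before fixation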;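 on nuclei count: percent of the per-plate median nuclei count of sample wells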); conditions: exon1htt(103Q)mCFP cell line, aggregate imaging, at 2 µM; inhibition of aggregation: stronger effect = higher value; nuclei count: measured here: cell count, toxicity
[3] = endothelial E-selectin expression blockers – imaging, HUVEC, immunofluorescence, MLSMR starter and 10KST1 sets, primary screen (AID 487;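 active means visually confirmed hit in the image check and inhibition above 20%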;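 on inhibition: signal is fraction of cell area covered by stained E-selectin grains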;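 on nuclei count: 100% = median nuclei count of all wells on the same plate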); conditions: HUVEC TNFalpha-induced E-selectin immunofluorescence imaging, at 2 µM; inhibition: stronger effect = higher value; nuclei count: measured here: cell number, toxicity
[4] = molecular target: Voltage-gated potassium channel subunit beta-2 (Rattus norvegicus) (UniProt P62483); assay: inhibitors of rat Kvbeta2 reductase activity – biochemical, NADPH fluorescence, primary screen (AID 622;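 active means fluorescence slope higher than the sample average by over 3 SD, cut at about -0.22 in these data, passing the limit was not always enough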;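 further: slope of raw intensity against log time taken from 70 to 1610 s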); conditions: recombinant KvBeta, 4-cyanobenzaldehyde reduction, at 10 µM, stronger effect = higher value
[5] = molecular target: Voltage-gated potassium channel subunit beta-2 (Rattus norvegicus) (UniProt P62483); assay: enhancers of rat Kvbeta2 NADPH turnover – biochemical, NADPH fluorescence, primary screen (AID 623;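 active means NADPH fluorescence slope more negative than the mean of all samples by about 3 SD, 99.7% confidence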;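 further: fluorescence intensity change per second fitted from 20 to 320 s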); conditions: Recombinant KvBeta, NADPH fluorescence decrease slope, 10 min; at 10 µM; stronger effect = lower value
[6] = molecular target: Alpha-2C adrenergic receptor (Homo sapiens) (UniProt P18825); assay: compounds altering alpha2C-coupled GIRK flux – cell-based, HEK293 alpha2C/GIRK1/2, thallium flux, primary screen (AID 624;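 active means fluorescence slope after compound addition differing from the mean of all screened samples at 99.7% confidence, in either direction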;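 further: slope of fluorescence ratio to pre-addition baseline per second over 15 to 24 s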); conditions: thallium flux BTC fluorescence, at 10 µM, actives lie on both sides
[7] = blockers of RIG-like receptor reporter activation – cell-based, Sendai virus stimulus, luciferase, 10K MLSCN set, TLR/RLR signaling modifier project, primary screen (AID 602276;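 active means inhibition at or above 50% at 10 µM; inactive means inhibition below 50%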;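 further: firefly luciferase from ISG56 promoter only with Renilla not read in this screen; 0% = Sendai virus plus DMSO and 100% = medium plus DMSO without virus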); conditions: HEK293 RL24 IRF3 luciferase reporter, at 10 µM, stronger effect = higher value
[8] = TLR3 IRF3 reporter activation blockers – cell-based, poly I:C stimulus, luciferase, 10K MLSCN set, primary screen (AID 602277;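 active means inhibition of the reporter signal at or above 50%; inactive means inhibition below 50%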); conditions: HEK293-TLR3 RL24 IRF3 luciferase reporter, at 10 µM, stronger effect = higher value

Voltage-gated potassium channel subunit beta-2 (Rattus norvegicus), sequence (P62483 whole entry, looked up): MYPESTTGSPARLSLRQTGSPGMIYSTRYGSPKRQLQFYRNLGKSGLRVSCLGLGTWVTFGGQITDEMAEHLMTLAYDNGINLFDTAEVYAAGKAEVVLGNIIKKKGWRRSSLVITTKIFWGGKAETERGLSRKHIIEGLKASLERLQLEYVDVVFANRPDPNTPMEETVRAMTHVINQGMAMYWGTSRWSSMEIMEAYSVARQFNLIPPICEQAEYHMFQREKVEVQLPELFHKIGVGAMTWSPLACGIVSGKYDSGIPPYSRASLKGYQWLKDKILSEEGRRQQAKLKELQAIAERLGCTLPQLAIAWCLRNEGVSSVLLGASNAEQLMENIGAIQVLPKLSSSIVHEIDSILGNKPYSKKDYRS
Alpha-2C adrenergic receptor (Homo sapiens), sequence (P18825 whole entry, looked up): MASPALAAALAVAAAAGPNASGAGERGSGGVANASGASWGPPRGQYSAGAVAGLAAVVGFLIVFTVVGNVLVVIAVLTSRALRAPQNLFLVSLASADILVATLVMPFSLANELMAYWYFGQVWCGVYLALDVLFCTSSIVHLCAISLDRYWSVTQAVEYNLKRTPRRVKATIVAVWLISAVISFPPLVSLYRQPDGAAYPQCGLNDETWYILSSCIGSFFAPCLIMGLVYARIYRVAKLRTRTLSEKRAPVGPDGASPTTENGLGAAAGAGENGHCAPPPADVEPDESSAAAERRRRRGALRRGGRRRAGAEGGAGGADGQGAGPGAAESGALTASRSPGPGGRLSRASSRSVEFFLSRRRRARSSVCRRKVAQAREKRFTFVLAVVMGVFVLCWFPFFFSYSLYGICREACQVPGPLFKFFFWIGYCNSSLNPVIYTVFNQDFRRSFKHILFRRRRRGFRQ

Row | SMILES | cell count [1] | inhibition [1] | inhibition of aggregation [2] | nuclei count [2] [%] | inhibition [3] | nuclei count [3] [%] | fluorescence slope [4] | NADPH fluorescence slope [5] | slope [6] | inhibition [7] | inhibition [8]
1 | COc1cccc2cc(C(=O)OC3CCN(C)CC3)c(=O)oc12 | 532 | -6.1% (inactive) | 38.8% (inactive) | 77.9 | -56% (inactive) | 110 | -0.605 (inactive) | -2.6e-06 (inactive) | 0.00643 (inactive) | 6.92% (inactive) | 31.8% (inactive)
2 | CC(OC(=O)C1CC=CCC1C(N)=O)C(Cl)=C(Cl)Cl (stereo not drawn) | 326 | 1.3% (inactive) | -6% (inactive) | 108 | -94.9% (inactive) | 132 | -0.506 (inactive) | -1.1e-05 (inactive) | 0.00744 (inactive) | -2.75% (inactive) | 6.78% (inactive)
3 | CCOC(=O)N1CCN(C(=O)c2c(-c3ccccc3)noc2C)CC1 | 816 | 0% (inactive) | -5.9% (inactive) | 107 | -27.3% (inactive) | 106 | -0.421 (inactive) | -4.8e-05 (inactive) | 0.00537 (inactive) | 14% (inactive) | 31.9% (inactive)
4 | CC(=O)c1n[nH]nc1NC(=O)c1ccccc1 | 574 | -25.8% (inactive) | -6.9% (inactive) | 100 | -46.6% (inactive) | 119 | -0.525 (inactive) | -2.5e-05 (inactive) | 0.00678 (inactive) | 4.32% (inactive) | -46% (inactive)
5 | O=C(NCCCCNC(=O)c1c(F)c(F)c(F)c(F)c1F)c1c(F)c(F)c(F)c(F)c1F | 778 | 1% (inactive) | 10.7% (inactive) | 104 | -48.4% (inactive) | 110 | -0.308 (inactive) | 3.6e-05 (inactive) | 0.00647 (inactive) | 12.8% (inactive) | 20% (inactive)
6 | Cc1nc2sc(C(c3cccs3)N3CCC(C(N)=O)CC3)c(O)n2n1 (stereo not drawn) | 625 | -3.9% (inactive) | -7.5% (inactive) | 105 | -47.4% (inactive) | 120 | -0.565 (inactive) | -4.6e-05 (inactive) | 0.00644 (inactive) | 14.6% (inactive) | 32.7% (inactive)
7 | CCOC(=O)Cc1csc(NC(=O)CN(C)S(=O)(=O)c2ccc3c(c2)CCC(=O)N3)n1 | 585 | 12.6% (inactive) | -126% (inactive) | 29.2 | 40.4% (inactive) | 111 | -0.521 (inactive) | -3.1e-05 (inactive) | 0.00704 (inactive) | 25.7% (inactive) | 21.7% (inactive)
8 | COC(=O)CSc1nnc(-c2ccncc2)o1 | 366 | -6.8% (inactive) | -4.1% (inactive) | 94.2 | -16.8% (inactive) | 106 | -0.46 (inactive) | -4.6e-05 (inactive) | 0.00309 (inactive) | 6.97% (inactive) | 32.3% (inactive)
9 | Cc1ccc(S(=O)(=O)C2(C(=O)Nc3nccs3)CC2)cc1 | 584 | 6.5% (inactive) | 0% (inactive) | 95.6 | -69.3% (inactive) | 103 | -0.586 (inactive) | -2.1e-05 (inactive) | 0.00637 (inactive) | 13% (inactive) | 32.7% (inactive)
10 | CN(Cc1ccccc1)C(=O)c1ccc2c(c1)OCO2 | 414 | 10.6% (inactive) | -8.8% (inactive) | 108 | – | 156 | -0.595 (inactive) | -2e-05 (inactive) | 0.0038 (inactive) | 2.22% (inactive) | -20.3% (inactive)
11 | O=C(O)c1cccc(NS(=O)(=O)c2ccc3nnn(O)c3c2)c1 | 435 | 10.6% (inactive) | -5.7% (inactive) | 108 | – | 152 | -0.403 (inactive) | -5.1e-06 (inactive) | 0.00611 (inactive) | 12.9% (inactive) | 18.7% (inactive)
12 | O=C(O)CCc1ccc(-c2ccc(F)cc2)n1CC(=O)O | 411 | 7.9% (inactive) | 0.9% (inactive) | 97 | – | 142 | -0.462 (inactive) | -0.000309 (inactive) | 0.00527 (inactive) | 10.3% (inactive) | 19.7% (inactive)
13 | CCCn1c(N)c(C(=O)CSc2nnc(Cc3ccccc3)o2)c(=O)n(C)c1=O | 412 | 1% (inactive) | 4.7% (inactive) | 99.8 | – | 150 | -0.556 (inactive) | 0.00012 (inactive) | 0.00683 (inactive) | 9.61% (inactive) | -3.84% (inactive)
14 | COC(=O)C1=C(C)C(c2cccs2)NC(=O)N1C (stereo not drawn) | 464 | 4.4% (inactive) | -0.4% (inactive) | 102 | – | 137 | -0.618 (inactive) | -2.3e-05 (inactive) | 0.0046 (inactive) | 15.4% (inactive) | 17.5% (inactive)
15 | O=C(O)CCc1ccc(-c2ccc(Br)cc2)n1CC(=O)O | 339 | 7.5% (inactive) | -4.6% (inactive) | 90 | -65% (inactive) | 112 | -0.378 (inactive) | -5.5e-05 (inactive) | 0.00594 (inactive) | 10.9% (inactive) | 28.5% (inactive)
16 | COc1ccc2cc(CN(CCO)C(=O)c3ccccc3F)c(=O)[nH]c2c1 | 474 | 9.4% (inactive) | -16% (inactive) | 108 | -93% (inactive) | 110 | -0.496 (inactive) | 5.3e-06 (inactive) | 0.00191 (inactive) | -11.1% (inactive) | -5.69% (inactive)
17 | COc1ccc(-n2c(Cc3cccn3C)nnc2SCC(N)=O)cc1 | 531 | -4.4% (inactive) | 6.6% (inactive) | 63.8 | 1.4% (inactive) | 99.3 | -0.59 (inactive) | -3.3e-05 (inactive) | 0.00644 (inactive) | 17.9% (inactive) | 27.2% (inactive)
18 | CC1CN(C(=O)CSc2nnc(-c3ccc(Cl)cc3)n2C)CC(C)O1 (stereo not drawn) | 345 | 1.1% (inactive) | -13.2% (inactive) | 91.5 | -122% (inactive) | 124 | -0.275 (inactive) | -3.8e-05 (inactive) | 0.00669 (inactive) | -5.39% (inactive) | -17.3% (inactive)
19 | Cc1ccc2c(CC(=O)OCc3csc(C)n3)coc2c1 | 367 | 0.2% (inactive) | 7.3% (inactive) | 92.6 | – | 106 | -0.44 (inactive) | 2.3e-05 (inactive) | 0.00641 (inactive) | 6.62% (inactive) | 30% (inactive)

Source: PubChem BioAssay
